From PubChem BioAssay

Assay: adipocyte viability effects, profiling panel, cell-based, 3T3-L1 adipocytes, calcein-AM fluorescence, 48 h, basal (AID 1163); further: test concentration not given here
Conditions: 3T3-L1 adipocytes viability, higher = more signal

Structure (SMILES) | z-score
CCOC(=O)C[C@H]1[C@H](OC(=O)Cc2ccc3c(c2)OCO3)[C@@H](NC(=O)c2ccc3ccccc3n2)c2cc(OCCCO)ccc2N1C(=O)c1ccccc1 | 0.288
COc1ccc([Si](C)(C)[C@@H]2[C@@H](CC(=O)N(CCO)Cc3ccccc3)O[C@]3(C(=O)N(Cc4cccc(N5CCCCC5=O)c4)c4ccccc43)[C@H]2C)cc1 | 0.579
C=C[C@@H](OC)[C@H](OC(=O)Nc1ccc(OC)cc1)c1ccc(O)c(F)c1 | 0.792
CCCCCC1=C2CNC(C)(C(=O)OC)C=C2C(C)C1=O (stereo not given) | -0.0708
O=C1NC(=O)C2C1C=CC(C(O)c1ccco1)N2Nc1ccc(Cl)cc1Cl (stereo not given) | -0.792
CCC#CCN(Cc1ccccc1Br)[C@H](/C=C/C1CC1)[C@@H](O)Cc1ccccc1 | 0.929
COc1ccc([Si](C)(C)[C@@H]2[C@@H](CC(=O)N3Cc4ccccc4C[C@H]3CO)O[C@]3(C(=O)N(Cc4ccc(N5C(=O)c6cccc7cccc5c67)cc4)c4ccccc43)[C@H]2C)cc1 | 0.885
[N-]=[N+]=Nc1ccccc1C[C@@]1(C(=O)NCCN2CCOCC2)N=C(c2ccc(OCCCO)cc2)O[C@@H]1c1ccccc1N=[N+]=[N-] | 0.205
CC1=C2[C@@H](CCc3ccccc3)OB(O)C[C@@H]2[C@@H]2C(=O)N(Cc3ccccc3)C(=O)[C@@H]2C1 | -0.351
CC1CC/C=C\[C@H]2OC34C=CCN(Cc5ccccc5)C(=O)[C@H]3N(C(CO)C(C)C)C(=O)[C@@H]4C2C(=O)O1 (stereo not given in full) | 0.493
COc1cccc(C)c1NC(=O)O[C@H]1[C@H](OC(=O)Nc2ccc3c(c2)OCO3)[C@@H](OC(=O)Nc2ccc3c(c2)OCO3)[C@@H](OC)O[C@@H]1CO | -0.271
Cc1ccccc1C(O)C1C=CC2C(=O)NC(=O)C2N1Nc1ccccn1 (stereo not given) | -1.09
CCCCC(=C=CC[C@H](O)c1ccc(OCCO)cc1)CCO | 0.524
CC(c1ccccc1)C(O)C1C=CC2C(=O)N(C)C(=O)C2N1Nc1ccccc1 (stereo not given) | -0.856
C=CCC(OC(C)=O)[C@@H]1[C@@H](N(Cc2ccc(-c3cccc(C(F)(F)F)c3)o2)C(=O)Cc2ccc(OC)cc2)c2cc(OCCCO)ccc2N1C(=O)c1ccc(-c2ccccc2)cc1 (stereo not given in full) | 0.647
Cc1ccc(S[C@]2(C(=O)NC(C)C)CC(=O)N(Cc3cc(C(F)(F)F)cc(C(F)(F)F)c3)[C@@H]2c2ccc(CO)cc2)cc1 | -0.312
CCOC(=O)C[C@H]1[C@H](OC(=O)c2cc3ccccc3oc2=O)[C@@H](NC(=O)CC(C)C)c2cc(OCCCO)ccc2N1C(=O)c1ccc2ccccc2n1 | -0.166
COc1ccc(CCNC(=O)[C@@]2(c3ccc([N+](=O)[O-])cc3)CC(=O)N(C3CCCCC3)[C@@H]2c2ccc(CO)cc2)cc1 | 0.414
C[C@@H]1NC(=O)[C@@H](Cc2ccccc2)NC(=O)[C@@]23C(=O)N[C@@H](Cc4ccccc4)C2[C@H](C)[C@@]2(C)O[C@H]2C3/C=C/C/C=C\CNC1=O (stereo not given in full) | 0.599
CCC1=C2CN(Cc3ccccc3)[C@@H](C(=O)Cc3ccccc3)C2C=CCC1 (stereo not given in full) | 1.47
N#Cc1ccc(NN2C(C(O)c3ccc(Br)cc3)C=CC3C(=O)N(c4ccccc4)C(=O)C32)cc1 (stereo not given) | 0.0175
OCCCC1=CC(c2ccc(CN3CCCC3)cc2)N(Cc2cc3c(cc2Br)OCO3)CC1 (stereo not given) | 1.07
O=C(O)[C@@H]1C[C@@H]2C(=O)N3CCC[C@H]3C(=O)N2[C@@H]1c1ccc(O)cc1 | 1.13
CC(C)[Si]1(C(C)C)OCc2cc(-c3ccc(-c4ccc(Cl)c(Cl)c4)o3)nc(-c3ccccc3)c21 | 0.369
COc1ccc([Si](C)(C)[C@@H]2[C@@H](CCO)O[C@]3(C(=O)N(Cc4ccccc4)c4ccc(N5C(=O)c6cccc7cccc5c67)cc43)[C@H]2C)cc1 | -0.384
C=C[C@H](C)[C@H](OC(=O)Nc1ccc(SC)cc1)c1ccc(OCCO)cc1 | 0.954
CCOC(=O)C[C@H]1[C@H](OC(=O)c2cc3ccccc3oc2=O)[C@@H](NC(=O)c2ccc3ccccc3n2)c2cc(OCCCO)ccc2N1C(=O)Cc1ccc(OC)cc1 | 0.499
O=C(NCCN1CCOCC1)[C@@H]1c2ccccc2C(=O)N(Cc2ccccc2Cl)[C@H]1c1ccc(CO)cc1 | -0.249
COC(=O)[C@@]1(Cc2ccc(F)cc2)[C@H]2c3cc(C(=O)N4CCCC4)n(Cc4ccc(C)c(F)c4F)c3C[C@H]2CN1C(=O)c1ccccc1 | -0.82
CCCCC(CC)C(O)C1C=CC2C(=O)N(c3ccccc3)C(=O)C2N1Nc1ccccc1F (stereo not given) | -0.21
